According to PubChem BioAssay AID624273 (Broad Institute, 2012):
The whole screen tested about 1,000 compounds, of which about 230 (23%) were called active. Not shown: some 1% with an inconclusive outcome. This is one part of the list. Potency and affinity values are given separately. Unmarked numbers belong to inactive results. How the calls were made is not given here.

molecular target: Long-chain-fatty-acid--AMP ligase FadD28 (Mycobacterium tuberculosis (strain ATCC 25618 / H37Rv)) (UniProt P9WQ59); assay: inhibitors of FadD28 bisubstrate probe binding, dose response, biochemical, fluorescence polarization, cherry-pick (AID 624273); settings: series mostly up to 50 µM; activity change, negative = inhibition: at the top concentration
Sequence (P9WQ59 whole entry, looked up): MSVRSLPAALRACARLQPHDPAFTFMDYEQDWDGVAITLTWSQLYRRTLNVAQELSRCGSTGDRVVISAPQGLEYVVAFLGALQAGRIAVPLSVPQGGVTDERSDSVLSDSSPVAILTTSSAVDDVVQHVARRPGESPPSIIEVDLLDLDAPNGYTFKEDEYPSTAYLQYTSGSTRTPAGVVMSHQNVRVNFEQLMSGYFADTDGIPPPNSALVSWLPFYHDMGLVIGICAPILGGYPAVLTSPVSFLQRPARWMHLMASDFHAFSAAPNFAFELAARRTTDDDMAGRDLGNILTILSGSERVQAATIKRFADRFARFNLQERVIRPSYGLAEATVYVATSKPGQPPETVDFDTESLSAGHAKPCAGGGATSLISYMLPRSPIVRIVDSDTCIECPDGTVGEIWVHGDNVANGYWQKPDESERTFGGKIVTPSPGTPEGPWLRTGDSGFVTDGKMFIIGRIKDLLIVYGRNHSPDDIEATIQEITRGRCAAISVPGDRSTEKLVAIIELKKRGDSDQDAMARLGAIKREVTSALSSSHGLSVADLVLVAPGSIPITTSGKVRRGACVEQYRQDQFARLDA

| SMILES | activity change, negative = inhibition [%] |
| --- | --- |
| c1ccc(-c2cc(-c3ccccc3)on2)cc1 | -4.78 |
| N#Cc1ccc(NCCc2ccccn2)c([N+](=O)[O-])c1 | -4.35 |
| CCCCC(=O)Nc1cc([N+](=O)[O-])ccc1Cl | -3.25 |
| CCS(=O)(=O)c1ncc(Cl)c(C(=O)Nc2ccc(S(=O)(=O)N3CCC(C)CC3)cc2)n1 | -3.68 |
| c1ccc2cc(OCCCn3ccnc3)ccc2c1 | 4.08 |
| CC12CCC(C(=O)NCCCn3ccnc3)(OC1=O)C2(C)C (stereo unspecified) | 0.92 |
| Cc1nn(CC(=O)NCc2ccco2)c(C)c1[N+](=O)[O-] | -5.9 |
| CC(C)(C)c1ccc(Cn2nnc3c(=O)[nH]c(C4CCCN(C(=O)c5cccs5)C4)nc32)cc1 (stereo unspecified) | 1.02 |
| COc1ccc(N=C2NC(=O)/C(=C\C=C\c3ccco3)S2)cc1 | -9.1 |
| COc1ccc(C(C)=O)cc1COC(=O)c1cnc(C)cn1 | -0.706 |
| CCN(C(=O)c1cc(OC)c(OC)c(OC)c1)C1CCCCC1 | -8.5 |
| CCc1cccc2c(C(=O)COC(=O)c3ccccc3)c[nH]c12 | -7.51 |
| CCc1cccc2c(C(=O)COC(=O)[C@@H]3CC(O)CN3S(=O)(=O)c3ccccc3[N+](=O)[O-])c[nH]c12 (stereo partly specified) | -1.47 |
| O=C(c1cc2cc(Br)ccc2oc1=O)N1CCCC1 | -5.4 |
| CC(C)CCOc1ccc(C(=O)N2CCCC2C(=O)O)cc1 (stereo unspecified) | -7.21 |
| C[C@@H]1CN([C@H](C)CO)C(=O)c2cc(NC(=O)Nc3ccc(C(F)(F)F)cc3)ccc2O[C@H]1CN(C)S(=O)(=O)c1cccs1 | -6.05 |
| Cc1ccc(S(=O)(=O)Nc2ccc(O)c3ccccc23)c(C)c1 | -15.6 |
| Cc1noc(/C=C/N(C)C)c1S(=O)(=O)N1CCCC(C(=O)NC2CCCCC2C)C1 (stereo unspecified) | -7.62 |

| SMILES | activity change, negative = inhibition [%] |
| --- | --- |
| CCOC(=O)c1cccc(P(=O)(C(C)(C)C)C(C)(C)C)c1 | 1.89 |
| C=CC(COCc1ccccc1)N(C(=O)OC(C)(C)C)S(=O)(=O)c1ccccc1Br (stereo unspecified) | 0.184 |
| C=CCC12C=C(OC)C(=O)OC(OC)(C1O)[C@H](c1ccc3c(c1)OCO3)[C@H]2C (stereo partly specified) | -8.23 |
| CCC1(CC)NC(=O)N(CC(=O)Nc2ccc(OCc3ccccc3)cc2)C1=O | -6.91 |
| Cc1ccc(S(=O)(=O)NCC(=O)OCC(=O)N2CCN(C(=O)c3ccco3)CC2)cc1C | -6.55 |
| CCc1cc(C(=O)O)c(NC(=O)C(c2ccccc2)c2ccccc2)s1 | -0.982 |
| CN1c2ccsc2C(O)=C(C(=S)Nc2ccc(F)c(Cl)c2)S1(=O)=O | -7.32 |
| CC1(C)Cc2ccccc2C(=NCCCC(=O)O)N1 | -2.17 |
| Oc1c(Cl)cc(Cl)cc1/C=N/NC(=S)NC1CC2C=CC1C2 (stereo unspecified) | -13.8 |
| CCCSc1ncc(Cl)c(C(=O)Nc2ccc(S(=O)(=O)N3CC(C)OC(C)C3)cc2)n1 (stereo unspecified) | -0.797 |
| C=CCC[C@@H](Cc1ccc(F)cc1)C(=O)OC[C@@H](NC(=O)[C@@H](CC=C)CC(=O)N(CCO)Cc1ccccc1)c1ccccc1 | 2.84 |
| O=C(Nc1ccccc1F)NC1CCCCCCC1 | -18.2 |
| COC(=O)CN(c1ccc(OC)cc1)S(=O)(=O)c1ccc(OC)c(OC)c1 | 0.952 |
| COC(=O)C1=C(c2ccc3ccccc3c2)C[C@@H]2CC[C@H]1N2C(=O)N1CCC(O)CC1 | -1.57 |
| N=c1c(C(=O)NCc2ccco2)cc2c(=O)n3ccccc3nc2n1Cc1ccccc1 | -1.35 |
| COC(=O)CCC(=O)N1CCCC(CO)(Cc2ccccc2F)C1 (stereo unspecified) | -0.525 |
| O=C(O)C1Sc2[nH]c(=O)sc2C2c3ccc(O)cc3OC(=O)C12 (stereo unspecified) | -16.8 |
| O=C(NC(NC(=S)Nc1c(Cl)cccc1Cl)C(Cl)(Cl)Cl)OCc1ccccc1 (stereo unspecified) | 8.05 |
